We go through 108 sequences from PubChem BioAssay AID1508600 (Functional Genomics Laboratory (NCATS/FGL), 2020).

About 3,700 (7%) of roughly 53,000 sequences were called active. The full list was thinned out, with actives kept by preference. Values without a mark were called inactive.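 How the source made its calls: active means gene knockdowns whose robust z-score for IL-1 alpha signal is at least 2 or at most -2, so actives lie on both sides; inactive means the rest.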

A short description of this assay: Components of the Cytosolic LPS Sensing Pathway: Gene Identification via Genome-wide siRNA Screen.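 Further: robust z of the log signal after scaling to non-targeting control siRNA wells of the plate.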 As to conditions: RAW264.7 macrophages, IL-1a HTRF, actives lie on both sides, screened at 100 nM (by protocol), cells primed 5 h with Pam3CSK4 first. In outline: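 Three distinct siRNAs per gene were tested singly at 100 nM in RAW264.7 macrophages. Following Pam3CSK4 priming and 24 hour LipidA transfection, IL-1a secretion was read by HTRF.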
GGCCUCAAACUGAAUAUUATT against Serpina7: the z-score was 0.472.
The figure for CCAACUCUAAUAAUAACAGTT against Slc22a26 is 3.31 (active); for GGAUGAUGACAUUCACUUATT against Ntan1 it is -0.619.
The figure for GGCUCCUAUAUACUGAUCATT against Olfr1402 is -2.65 (active).
The figure for GGAUAAAUUUCAAGAUGUGTT against Naip5 is -0.552; for GGAUGAUAUGGCAUACUUUTT against Fam221a it is 0.803.
For the sequence CGAUGAGCUAAGAGAGUCCTT against Cand2, the z-score is 3.09 (active).
The figure for GGUCCUGAAUUUCAUCCUUTT against B4galnt2 is 0.459; for GGUUGAACAUAAGCACAAUTT against Cdkn2aip it is -0.42; for GGCACUCAGCAAGAUUGUATT against Nr2c2ap it is -0.28.
To GGUGCUGUAUUUGAUGUUATT against Nudt6 belongs 0.544; to GGAAAAAGAGUCCUUCAUGTT against Minar2, 1.19; to GCACUUUCAUGGAUAUAAGTT against Rab22a, -0.366.
The figure for UUCACUGUAAGAAUUGUCUTT against Vmn1r93 is -2.11 (active); for “CGGAAGAUGUUAAAACUAUTT against Slc44a3” it is -1.33.
Turning to GCCUACAUUCACUCACUCCTT against Olfr1061, the z-score is -0.016.
The figure for CGGAUUCAUCAGUUUGGUATT against Cdc7 is 0.274.
To GCAGCACAGUACUAUCUCGTT against Ttc4 belongs -0.339; to GGAAUGAAAGUUCCACUAUTT against Emcn, -0.633; to GGAUAACCUAUCGAAUCUCTT against Dsg4, 1.26.
To CCUUGUACACGGAUUGAAUTT against Itga6 belongs -0.192; to GGACUACUUCCCAAGAAUUTT against Gle1, 0.365; to CCACUGUCCCUAAGGUACUTT against Olfr161, -0.292.
For the sequence CGGAUAACAAAAGUAGCAATT against Trp53rka, the z-score is 0.276.
To GGCAAUAACAUUCGGUAUUTT against Snrpd1 belongs -2.29 (active); to CCAUCGUCCAAAGUACAUGTT against Rbp4, -1.39.
With GGUUCAUGAAUGACAAACUTT against Sult4a1, the z-score was 0.383.
The figure for GGAAUGAGCUGAAUGCAAATT against Psmc5 is -2.08 (active); for GCUAGAAGCUUUCUAUUCUTT against Hsph1 it is 1.68; for GCGCGUCAUCUUCUGACUUTT against Mmgt2 it is 1.45.
The figure for GGAGUAUAACUAUGGCUUCTT against Mvb12a is 0.689; for GGUCUCUCAUUACCACAUUTT against Olfr69 it is 1.75.
The figure for GGCAGAUUCUAAAUAUAGCTT against Itga9 is -0.52.
As for GGGUCCUCUGAAAGUUACCTT against Fndc5, the z-score was 0.497.
With CGGCGACAUUGUUUUGCUATT against Acvr2a, the z-score was 1.19.
To GGUGAACCCUUUGAGGAAGTT against Gstt3 belongs -0.42; to GGAGUGCAUGACUCAGCUUTT against Olfr926, -1.54.
To CCCAAGGUCCAGUUUGAUGTT against Mettl17 belongs -2.42 (active); to CCCAACUCGGUUUUUUUCUTT against Olfr1037, 0.827; to GGCUGUAAUUUUGAACAAUTT against Rnf17, -1.42.
The figure for CCAUUCUUGCCUUUGUGCUTT against Cep55 is -1.63.
For the sequence GUGAUUGGGAACCUGUUUATT against Paqr6, the z-score is -1.35.
The figure for GGCAUAGGACUAGAAGCAGTT against Rsrc2 is -1.54; for CAAUGACAGCAGAUGACGUTT against Crabp2 it is 0.0834; for GGAAGAUCAUAAUGGACAGTT against Pcsk9 it is 6.01 (active).
The figure for GGGUUCCUCAGAGACUGAGTT against Esrra is 1.57; for GGGCCUGCUCUCUUUUCUGTT against Mfsd14b it is 1.18.
To GGUCUACUCUUCAUAUCGCTT against Rab3d belongs -0.566; to GGCAAACAUGAAGAGAAGCTT against Hspb8, 0.0665.
With GGAUACCUAGUUCUUAGUUTT against Mageb18, the z-score was 0.151.
Consider CGUGAUGAGUGAAAAUGAUTT against Cd34, for which the z-score was -2.12 (active).
The figure for GGCCAACUGGAGAUAGAUATT against Tamm41 is 1.19; for GGGUCAAAGAGAAAAAAGUTT against Hoxa13 it is -1.2.
The figure for GCUCAGAGCAUGUUGGUGGTT against Dstyk is -0.805.
In the case of GGAUGACCAUGAAAGCUGUTT against Vps13b, the z-score was 1.87.
Regarding GCCAAACGUGGGUUUGAUATT against Ccna1, the z-score was 4.74 (active).
To GCUCGAAAACUGAGAGUUATT against Pcdhgb1 belongs 3.32 (active); to AGAGAGAUAUUGUUCAUCATT against Psg22, 0.11; to GGCUCAAAGGAGGGUAGAGTT against Lcn8, 3.18 (active).
The figure for GGUUUCGAACUGAUGAAGCTT against Nemf is 0.284; for GCUGAGGAAAUGCGAAGUCTT against Tmem98 it is 0.0406; for UGCCUGUAAACCAACAAGGTT against Prb1 it is -2.04 (active).
To “CCUGUCGUUCCUCCUUACATT against Sec11a” belongs -1.29; to GGGUCAGCCAAAGGAAAAUTT against Nlrc3, -0.193; to CCUAGUGUGUGCUUUUCGGTT against Akr7a5, -0.502.
GGUCUUCCUUGAACAUCAGTT against Fev: the z-score is -2.05 (active).
The figure for GGGUUGGAACAAGGUAAUUTT against Usp16 is -0.546.
To GCCCUACCCUCAUCAUAAATT against Tmem94 belongs -1.36; to CCAGAAUGUAAAACAACCGTT against Zfp365, 0.588; to GGAGAUGUACCACAAUGCCTT against Prss29, -0.128.
Turning to GGUCAACAAGCAUGCAUUUTT against Wars, the z-score is -1.65.
To GCUGUCGACUUUAAAAGGUTT against Pcdhga7 belongs -0.356; to CCAGUACUCGUUUCACUUATT against Mrpl15, 0.374.
To GGUAUGUCUGCAUAAAUGUTT against Cyp2c38 belongs 2.74 (active); to “GGAAACAGAGCAAGGAAAATT against Gas7”, 0.613.
To GGCAUAUGCCAGUAUCGGUTT against Defb8 belongs -0.595; to GGGCUAAUAUACAGAAAUATT against Rrm2b, -0.126.
In the case of GGUGUCUGGAGGGAGAUUUTT against Peli3, the z-score was 0.245.
On to GCGAAAUCCUGGGCUACUCTT against Dyrk4, for which the z-score is -0.32.
Consider GGCAACUUGAUUGUAAACUTT against Zic2, for which the z-score was 0.795.
On to CCUAAAAGACUUCAUCCGUTT against Kcnh8, for which the z-score is 2.32 (active).
The figure for GGACCUGGUAUCUCUAUAUTT against Rasgrp4 is -0.807.
Consider GGUGGAGGCAGGAAAAUCUTT against Mrpl57, for which the z-score was -0.808.
The figure for GGAUCCUUCGCUUUUAUCGTT against Nox1 is -0.343; for CGACUGGGUCUUAUGUUUATT against Tas2r121 it is -0.105; for GCUAUUAAAAUAUGGGAAGTT against Olfr1314 it is 1.28.
The figure for GGAACUCCACUUUCUUUUUTT against Ripply3 is 2.27 (active).
To GGUGAAAGGAGUCAGUCUATT against Agtrap belongs -0.013; to GGGAUGUUCUUCAAUCCUGTT against Hecw2, 0.0154.
For the sequence GGUGUGUGAACCAUGUGUGTT against Olfr157, the z-score is -1.03.
To GGUCCAAGAAGACAAUGCUTT against Cga belongs -0.102; to GUUCUAGGCCUCCUGAAGCTT against Dohh, -0.808.
To GCCUUUUAAUAGAUGUCAUTT against Vta1 belongs -0.201; to GGACGUGUAGCUUGGAAUATT against Rnf26, 5.33 (active).
Consider “GGAAGGUCAAGUCUUUUCUTT against Tesk1”, for which the z-score is 1.46.
The figure for GCUUUUUGAGUCUGAUUUATT against Dmgdh is 0.413.
For CGAUGGAAGUUUAAACCUCTT against Htr1a, the z-score was 0.326.
The figure for GGCCAGCAAAACAAAUGACTT against Slc34a2 is -1.01; for GCCAGACUGAGCUACAAAATT against Gm9732 it is -1.3.
The figure for GGAACUGCCUGAAAAAAUGTT against Dcn is -2.76 (active).
Take GCCAUGCUAAUCAAGACGGTT against Gtf2ird2: the z-score was -0.99.
As to GGGCCUUCAAAACGAGAAGTT against Cyp4f39, the z-score was 0.339.
The figure for GGAAGGACAAAGAAAGCCUTT against Fbxw4 is -0.286.
Take CCAGUUCCGGUCAGAUUAUTT against Gnal: the z-score was -1.55.
The figure for GGGUGAUUUCUACCUUCAATT against D630003M21Rik is -0.496.
To CCUCCAGUUCAGAAUUCUATT against Surf4 belongs 0.634; to GGUUGCUCAGAUUCAGAAUTT against Isy1, -1.53; to GGCUGCACAAAGAUGUUCATT against Yy1, 2.46 (active).
